Giardia killer – Small Molecules that selectively kill Giardia lamblia: qHTS; Giardia lamblia trophozoite viability; activity change, % at 7.66 µM, hits read low; 340,000 compounds, 0.15% hits; AID 540267, 2011; in the data active = activity change below about -80%; inconclusive = between about -30% and that limit;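 also: parasites exposed to compound for two days anaerobically before the ATP read; % is scaled to controls: 0 for no effect and ±100 for the full control effect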
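Giardia trophozoites, 100 cells per well, were exposed to compounds for 48 hrs at 37 deg C under anaerobic conditions; viability was then read as ATP content by bioluminescence after 15-30 min at room temperature.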
PTHR1 agonist – qHTS for PTHR1 Agonists: Primary Screen. HEK293 GP2 PTHR1 cells, GloSensor cAMP luminescence, 1 h. Potency, µM (series often up to 115 µM), inactives show at the top dose activation, usual class: activators. 410,000 compounds, 0.075% hits. AID 743266, 2014; also: potency is read from the fitted curve at half-maximal effect; nearly all actives have a fitted effect of over 55% in size
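HEK-293-derived GP2 cells expressing PTHR1 and a GloSensor cAMP reporter, 3,000/well, plated overnight, given luciferin plus IBMX (each 0.5 mM as added) for 1 h at 37 °C, then compound for 1 h at 37 °C. Luminescence was read after 15 min at room temperature.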
ERG Ets-DNA blk – qHTS for Small Molecule Inhibitors of the ERG Ets/DNA interaction; 370,000 compounds, 0.028% hits; fluorescence polarization, His-ERG Ets domain / labelled DNA; Potency, µM (highest dose often 76.9 µM), for the others: top-dose FP activity, negative = inhibition, most hits filed as inhibitors; Transcriptional regulator ERG (Homo sapiens), P11308; AID 624246, 2012; active = well fitted inhibition curve with a large enough effect in the polarisation, with a control signal flat; inconclusive = small, poorly fitted or top-dose-only effect, or effect the other way, or a change in a side signal; inactive = no such curve, though single readings can be large or run the other way; the % refers to the polarisation;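 also: polarization taken with two DNA probes labelled with fluorescein and Texas red; potency is read from the fitted curve at half-maximal effect; % of control where 0% means no effect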
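His-tagged ERG Ets domain (1 uM in the protein solution; 300mM KCl, 50mM Tris-HCl, 1mM EDTA, 1mM DTT, pH 7.5) received compound, then a probe mix of 5 nM fluorescein-DNA and 100nM Texas-615-DNA. Fluorescence polarization was read for both dyes.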
miR-21 act – qHTS Assay for Modulators of miRNAs and/orActivators of miR-21 | HeLa miR-21 FLuc reporter, luciferase, 48 h | AID 2288, 2010 | 340,000 tested, under 10 active | Potency, µM (top dose mostly 38.3 µM), inactives show top-dose activity change, positive = activation, usual class: activators;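 also: % of control where 0% means no effect; miR-21 action dims this reporter so a rising signal means less miR-21 action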
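HeLa miR-21-FLuc reporter line, endogenous miR-21; 2000 cells/well in DMEM/10% FBS; compound titration up to ~40uM final, 48 h, 37 degree Celsius; luciferase detection reagent, 15 min lysis, CCD luminescence.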
12-LOX inh – Primary qHTS assay for inhibitors of human arachidonate 12S-lipoxygenase (ALOX12): Round 2. Polyunsaturated fatty acid lipoxygenase ALOX12 (Homo sapiens), P18054. purified 12hLO, xylenol orange hydroperoxide absorbance. Potency, µM (doses to about 108 µM), inactives show at the top dose activity change, negative = inhibition, usual class: inhibitors. 580,000 compounds, 1.1% hits. AID 1671190, 2021; also: potency is read from the fitted curve at half-maximal effect; % is scaled to controls: 0 for no effect and ±100 for the full control effect
Target sequence (P18054 whole entry, looked up): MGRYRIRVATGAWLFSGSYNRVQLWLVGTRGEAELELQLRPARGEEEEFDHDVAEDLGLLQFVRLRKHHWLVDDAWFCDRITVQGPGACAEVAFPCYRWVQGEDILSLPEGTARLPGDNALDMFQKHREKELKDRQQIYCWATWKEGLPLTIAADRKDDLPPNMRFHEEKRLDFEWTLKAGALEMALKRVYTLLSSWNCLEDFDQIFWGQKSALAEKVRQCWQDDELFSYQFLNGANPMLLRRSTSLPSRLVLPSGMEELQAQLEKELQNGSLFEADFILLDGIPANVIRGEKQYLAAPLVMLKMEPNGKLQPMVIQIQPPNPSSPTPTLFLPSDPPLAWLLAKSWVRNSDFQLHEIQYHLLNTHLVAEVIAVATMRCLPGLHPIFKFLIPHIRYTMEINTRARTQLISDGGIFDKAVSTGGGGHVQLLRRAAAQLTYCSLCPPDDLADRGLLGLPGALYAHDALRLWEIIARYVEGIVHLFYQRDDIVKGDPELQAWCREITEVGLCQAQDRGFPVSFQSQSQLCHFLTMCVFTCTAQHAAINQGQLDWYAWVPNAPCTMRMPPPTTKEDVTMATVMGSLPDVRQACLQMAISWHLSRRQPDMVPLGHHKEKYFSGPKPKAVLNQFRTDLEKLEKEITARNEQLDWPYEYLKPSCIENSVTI
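Hydroperoxide product was detected by ferrous iron/xylenol orange as the 573 to 405 nm absorbance ratio. Arachidonic acid at 40 uM (final) was turned over for 30 min at room temperature by 150 nM human 12hLO, pH 7.0 Hepes buffer, after 15 min compound preincubation.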
PINK1 expr mod – A Quantitative High throughput Screen to Identify Chemical Modulators of PINK1 Expression | AID 624263, 2012 | PINK1 immunofluorescence, high-content cytometry, 24 h | Potency, µM (series often up to 76.6 µM), for inactives: top-dose activation (PINK1 increase), hits mostly activators | 410,000 compounds, 0.2% hits; active = well fitted activation curve with a large enough effect; inconclusive = small, poorly fitted or top-dose-only effect; cell line not stated here; also: potency is read from the fitted curve at half-maximal effect; % of control where 0% means no effect; nearly all actives have a fitted effect of over 65% in size
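PINK1 protein level read as immunofluorescence by microplate cytometer in a fixed, stained stable cell line after 24 h exposure to five compound concentrations, with CCCP as control.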
The depositor's hits bear a star; [ ] = another dose, or the depositor's remark. Only some compounds are listed: those with a hit (about 1.3% of all), similar ones and a draw of the others. Unless noted, calls follow the shape of the dose curve; as a rule, active = well fitted curve in the direction sought with a large enough effect; inconclusive = small, poorly fitted or top-dose-only effect, or another doubt; inactive = no such curve, though single readings can be large; an effect the other way counts as inactive or inconclusive.

What do the screens show for `CCOc1ccc(NC(=O)CSc2ncn[nH]2)c([N+](=O)[O-])c1`?
Giardia killer: -4.5; PTHR1 agonist: inactive; ERG Ets-DNA blk: -6.0%; miR-21 act: -11.2%; 12-LOX inh: 5.4%; PINK1 expr mod: 2.4%

How did CN(C)Cc1c(O)ccc2c(=O)c(-c3ccc(Cl)cc3)coc12 do in these assays?
Giardia killer: -0.2; PTHR1 agonist: -5.2%; ERG Ets-DNA blk: -0.9%; miR-21 act: -18.0%; 12-LOX inh: inconclusive; PINK1 expr mod: 0.2%

What do the screens show for `CCOC(=O)CNC(=S)N(CCCN1CCCC1)Cc1cccs1`?
Giardia killer: 5.9; PTHR1 agonist: inactive; ERG Ets-DNA blk: -2.0%; miR-21 act: -6.1%; 12-LOX inh: -2.9%; PINK1 expr mod: -2.4%

Results for [O-][N+]1=C(c2cccs2)CN(O)C1 ?
Giardia killer: -5.9; PTHR1 agonist: -7.5%[57.5 µM]; ERG Ets-DNA blk: -1.2%; miR-21 act: -4.6%; 12-LOX inh: 207.3%[57.4 µM]; PINK1 expr mod: -0.9%

What do the screens show for `CC(C1CC2CCC1C2)n1c(-c2cccs2)n[nH]c1=S` (stereo not given)?
Giardia killer: 4.3; PTHR1 agonist: -4.2%; ERG Ets-DNA blk: -3.4%; miR-21 act: 5.5%; 12-LOX inh: 44.7µM*; PINK1 expr mod: 4.5%

Results for CCNc1nc(NCC)n2c(SCC(=O)Nc3ccc(CC)cc3)nnc2n1 ?
Giardia killer: -13.7; PTHR1 agonist: inactive; ERG Ets-DNA blk: 4.4%; PINK1 expr mod: -0.5%

How did CCOc1cc(/C=C\c2nc(O)c([N+](=O)[O-])c(=O)[nH]2)ccc1OC(C)C do in these assays?
Giardia killer: -5.1; PTHR1 agonist: -4.7%; ERG Ets-DNA blk: -3.5%; miR-21 act: 3.0%; 12-LOX inh: 3.4%; PINK1 expr mod: 1.8%

Results for O=C1S/C(=C\c2ccc(N3CCOCC3)o2)C(=O)N1Cc1c(F)cccc1Cl ?
Giardia killer: 6.0; PTHR1 agonist: -12.7%; miR-21 act: -8.5%; 12-LOX inh: 31.6µM*; PINK1 expr mod: inconclusive

Results for N#C/C(=C/c1ccc(Sc2nc3ccccc3[nH]2)o1)c1cccc(Br)c1 ?
Giardia killer: 11.8; PTHR1 agonist: -21.9%; ERG Ets-DNA blk: 4.7%; miR-21 act: 16.7%; 12-LOX inh: 0.0%; PINK1 expr mod: 17.8µM*

What do the screens show for `FC(F)(F)c1ccc2c(c1)N1CCCC1CN2` (stereo not given)?
Giardia killer: -87.1*; PTHR1 agonist: inactive; ERG Ets-DNA blk: -8.6%; miR-21 act: 4.3%; 12-LOX inh: -16.0%; PINK1 expr mod: 0.2%

Results for Nc1nc2ccc(C(=O)Nc3ccccc3)cc2s1 ?
Giardia killer: -2.3; PTHR1 agonist: 3.98µM*; ERG Ets-DNA blk: 7.8%; miR-21 act: -58.5%; 12-LOX inh: 60.4%; PINK1 expr mod: -1.5%

Results for Nc1nc2c(s1)C(c1cccc(OCc3cccc(F)c3)c1)CC(=O)N2 (stereo not given) ?
12-LOX inh: 3.55µM*

What do the screens show for `CN1C(=O)N(C)C2(CCN(CCOc3ccc(F)cc3)C2)C1=O` (stereo not given)?
12-LOX inh: 50.1µM*

What do the screens show for `COc1cccc(-c2nc(SCC(=O)Nc3nc(-c4ccccc4)c(C)s3)[nH]c(=O)c2C#N)c1`?
Giardia killer: -25.2; PTHR1 agonist: -18.0%; ERG Ets-DNA blk: 3.4%; miR-21 act: 6.5%; 12-LOX inh: 14.1µM*; PINK1 expr mod: 4.9%

How did NC1=NC(=O)/C(=C/c2ccccc2OS(=O)(=O)c2ccccc2)S1 do in these assays?
Giardia killer: -10.9; PTHR1 agonist: inactive; ERG Ets-DNA blk: 3.3%; miR-21 act: -0.2%; 12-LOX inh: 1.2%; PINK1 expr mod: inconclusive

Results for COc1ccccc1Cc1c(-c2ccc(OC)c(OC)c2)nc2c(C)cc(Br)cn12 ?
PTHR1 agonist: -16.5%; 12-LOX inh: inconclusive; PINK1 expr mod: 16.5%

Results for Cc1ccc(-n2c(SCc3ccccc3)nc3c(=O)[nH]cnc32)cc1 ?
12-LOX inh: -0.7%

Results for O=c1n(-c2ccc(F)cc2F)nc2n1CCN(Cc1cccc3ccccc13)C2 ?
12-LOX inh: 28.2µM*

How did Cc1ccc(CN2CCC(CNC(=O)Nc3cccc(C)c3C)C2)cc1 (stereo not given) do in these assays?
PTHR1 agonist: inactive; ERG Ets-DNA blk: 4.6%; miR-21 act: inconclusive; 12-LOX inh: -21.2%; PINK1 expr mod: -0.1%

How did COc1ccc(C(=O)CC(=O)c2ccccc2)cc1 do in these assays?
Giardia killer: 12.6; PTHR1 agonist: -20.6%; ERG Ets-DNA blk: -9.5%; 12-LOX inh: 0.0%; PINK1 expr mod: 1.0%

Results for Cc1ccccc1C(=O)Nc1nc(-c2ccc(Br)cc2)ns1 ?
PTHR1 agonist: -11.2%; ERG Ets-DNA blk: 1.2%; miR-21 act: 11.2%; 12-LOX inh: -21.6%; PINK1 expr mod: 25.1µM*

What do the screens show for `CCC(Cc1ccccc1)OC(=O)c1ccccc1C(=O)O` (stereo not given)?
Giardia killer: -19.3; PTHR1 agonist: inactive; ERG Ets-DNA blk: -0.8%; 12-LOX inh: -2.4%; PINK1 expr mod: -3.0%

What do the screens show for `Cc1cccc(NC(=O)C2CCCN(S(=O)(=O)c3ccc(-n4cnnn4)cc3)C2)c1` (stereo not given)?
Giardia killer: 10.3; PTHR1 agonist: inactive; ERG Ets-DNA blk: -3.4%; miR-21 act: 4.1%; 12-LOX inh: 9.6%; PINK1 expr mod: 3.3%

How did CCSc1nnc(SCC(=O)N2CCN(C(=O)c3ccco3)CC2)s1 do in these assays?
Giardia killer: -3.5; PTHR1 agonist: inactive; ERG Ets-DNA blk: -2.8%; miR-21 act: -2.3%; 12-LOX inh: inconclusive; PINK1 expr mod: 4.8%

What do the screens show for `Cc1cc2c(c(=O)n(-c3ccccc3)c(=O)n2CC(=O)Nc2ccccc2F)n1C`?
12-LOX inh: 44.7µM*

What do the screens show for `CCOc1cc(/C=C/C(=O)c2ccc(C)cc2)ccc1OCC(=O)N(C)C`?
Giardia killer: 21.0; PTHR1 agonist: -8.7%; ERG Ets-DNA blk: 4.9%; miR-21 act: inconclusive; 12-LOX inh: -22.1%; PINK1 expr mod: -1.6%

Screening data from PubChem.
